Legend:
Details in all cases: concentration: 1 μM, replicates: in singlicate; n = 1
FLT1 = test system: FLT1
FLT3-autoinhibited = test system: FLT3-autoinhibited
FLT3 = test system: FLT3
FLT4 = test system: FLT4
FRK = test system: FRK
FYN = test system: FYN
GAK = test system: GAK
GCN2(Kin.Dom.2,S808G) = test system: T1, GCN2(Kin.Dom.2,S808G)
T1 construct: gene EIF2AK4

GRK1 = test system: GRK1
GRK2 = test system: T2, GRK2
T2 construct: gene ADRBK1
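Note: KINOMEscan kinase panel screen.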

Row | SMILES | %Inh (FLT1) [%] | %Inh (FLT3-autoinhibited) [%] | %Inh (FLT3) [%] | %Inh (FLT4) [%] | %Inh (FRK) [%] | %Inh (FYN) [%] | %Inh (GAK) [%] | %Inh (GCN2(Kin.Dom.2,S808G)) [%] | %Inh (GRK1) [%] | %Inh (GRK2) [%]
1 | COc1cccc(NC(=O)Nc2ccc(C)c(-c3ccc(C(=O)Nc4ccncc4)cc3)c2)c1 [GSK1398474] | 37 | 0 | 25 | 41 | 10 | 25 | 0 | 0 | 28 | 0
2 | Cn1cnc2c(N)ncnc21 [SKF-97623] | 0 | 100 | 0 | 0 | 0 | 0 | 0 | 27 | 0 | 29
3 | Cn1cncc1-c1cc2c(Nc3ccc(OCc4ccccc4)cc3)ncnc2cn1 [GW281179] | 19 | 0 | 0 | 0 | 6 | 28 | 0 | 1 | 0 | 9
4 | CNc1nc(-c2ccc3c(N)n[nH]c3c2)cc(N2C[C@@H](C(=O)NC3CCCCC3)OC[C@H]2C)n1 [GSK2375584] | 25 | 20 | 0 | 0 | 4 | 6 | 0 | 0 | 12 | 0
5 | COc1cccc(C2=C(Nc3cc(Cl)c(O)c(Cl)c3)C(=O)NC2=O)c1 [SB-390767] | 20 | 0 | 0 | 10 | 20 | 30 | 100 | 0 | 3 | 0

— paper PMC5540273 (PLoS ONE, 2017)
